{"source": "PubChem BioAssay AID435030", "about": "(The Scripps Research Institute Molecular Screening Center, 2010)", "note": "Screen size: about 330,000 compounds; about 940 (0.28%) were called active. Cut-off read from the data, not from the text of the source: active = inhibition above about 12%; inactive = the rest. Shown is part of a subset that was picked to be rich in actives."}
{"assay": "growth inhibition of E. coli expressing H. pylori AddAB, primary screen, AddAB inhibitor project, absorbance (AID 435030);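 note: 0% = vehicle wells of infected cells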", "conditions": "at 11.9 µM, active compounds read high"}
{"smiles": "Cn1nnc2cc(C(=O)NCCC3=CCCCC3)ccc21", "inhibition": "0% (inactive)"}
{"smiles": "CC(C)(C)NC(=O)COC(=O)c1cc(Br)ccc1Cl", "inhibition": "1.15% (inactive)"}
{"smiles": "Brc1ccc(CN2CC[C@H]3C=CCc4cccc(c43)C2)cc1", "inhibition": "4.02% (inactive)"}
{"smiles": "CC1CCN(C(=O)Cn2cc(C(=O)c3ccco3)c3ccccc32)CC1", "inhibition": "0.41% (inactive)"}
{"smiles": "COc1cccc(NC(=O)C(Sc2nc3ccccc3c(=O)n2CC(C)C)c2ccccc2)c1", "note": "(stereo unspecified)", "inhibition": "2.26% (inactive)"}
{"smiles": "Cc1ccc(C(=O)N/C(=C\\c2cccs2)C(=O)NCCc2ccccn2)cc1C", "inhibition": "-1.59% (inactive)"}
{"smiles": "CC1C(=O)N2CCCc3cc(S(=O)(=O)NCc4ccc(F)cc4)cc1c32", "note": "(stereo unspecified)", "inhibition": "-1.44% (inactive)"}
{"smiles": "CCC1CO/C(=C(\\C(=C(Cl)Cl)N2CCOCC2)[N+](=O)[O-])N1", "note": "(stereo unspecified)", "inhibition": "0.26% (inactive)"}
{"smiles": "Cc1ccc(S(=O)(=O)c2ccc(Cl)cc2)cc1S(=O)(=O)NC(C(=O)O)C(C)C", "note": "(stereo unspecified)", "inhibition": "3.7% (inactive)"}
{"smiles": "O=C(Nc1cccnc1Cl)c1cc(-c2ccccc2O)on1", "inhibition": "3.57% (inactive)"}
{"smiles": "O=C(NCc1ccco1)c1ccc([N+](=O)[O-])cc1Cl", "inhibition": "0% (inactive)"}
{"smiles": "Cc1ccc(Cn2c(=N)c(S(=O)(=O)c3ccc(C)cc3)cc3c(=O)n4ccccc4nc32)cc1", "inhibition": "1.33% (inactive)"}
{"smiles": "Cc1cc(C)cc(C(=O)NC2C(=O)N3C(C(=O)O)=C(CSc4nnc(C)s4)CSC23)c1", "note": "(stereo unspecified)", "inhibition": "-1.61% (inactive)"}
{"smiles": "Cc1cccc(NC(=O)Cn2cc(C(=O)c3ccco3)c3ccccc32)c1", "inhibition": "13.8% (active)"}
{"smiles": "O=C(c1nnc(-c2ccc(Cl)cc2)o1)C1CCCC1", "inhibition": "0.77% (inactive)"}
{"smiles": "Oc1ccc(Br)cc1/C=N/Nc1ccccn1", "inhibition": "4.69% (inactive)"}
{"smiles": "COc1ccccc1NC(=S)N1CCN(c2ccc(F)cc2)CC1", "inhibition": "-2.49% (inactive)"}
{"smiles": "C[C@H]1[C@H]2c3nc4ccccc4n3C[C@H]1ON2C1CCCCC1", "inhibition": "3.89% (inactive)"}
{"smiles": "CC(=O)NC(=S)Nc1ccc(NC(=S)NC(=O)c2ccc([N+](=O)[O-])cc2)cc1", "inhibition": "-0.43% (inactive)"}
{"smiles": "Nc1nonc1-n1nnc(C(=O)N/N=C/c2cc(Br)ccc2O)c1CSC1=NCCS1", "inhibition": "17.5% (active)"}
{"smiles": "O=C(Cn1cc(C(=O)c2cccs2)c2ccccc21)NCc1cccs1", "inhibition": "-0.41% (inactive)"}
{"smiles": "O=C(Nc1cccc(S(=O)(=O)N2CCOCC2)c1)C12CC3CC(CC(C3)C1)C2", "inhibition": "0.82% (inactive)"}
{"smiles": "CCOc1ccc(OCC)c(NC(=O)C(NS(=O)(=O)c2ccc3c(c2)oc(=O)n3C)C(C)C)c1", "note": "(stereo unspecified)", "inhibition": "0.33% (inactive)"}
{"smiles": "Cc1cc(S(=O)(=O)c2cc3ccc(O)c(C)c3oc2=O)ccc1F", "inhibition": "0.08% (inactive)"}
{"smiles": "Cc1cc(C)n(-c2nnc(N3CCN(c4ccccc4)CC3)nn2)n1", "inhibition": "1.11% (inactive)"}
{"smiles": "CCOCCCn1c(NN)nc2ccccc2c1=O", "inhibition": "1.87% (inactive)"}
{"smiles": "COc1ccc(C2/C=C\\CN(CC(C)C)CC(=O)N2Cc2ccc(F)cc2)cc1", "note": "(stereo unspecified)", "inhibition": "2.22% (inactive)"}
{"smiles": "C=CC1=C(C(=O)O)N2C(=O)[C@@H](NC(=O)/C(=N/OCC(=O)O)c3csc(N)n3)[C@H]2SC1", "inhibition": "97.5% (active)"}
{"smiles": "O=C(Nc1ccc(OC(F)(F)F)cc1)c1ccc2c(c1)no[n+]2[O-]", "inhibition": "3.14% (inactive)"}
{"smiles": "O=C(CCS(=O)(=O)c1ccccc1)Nc1nc2c(s1)CCCC2", "inhibition": "-2.56% (inactive)"}
{"smiles": "CC(NC(=O)COC(=O)C1CCN(S(=O)(=O)c2ccccc2C(F)(F)F)CC1)c1ccccc1", "note": "(stereo unspecified)", "inhibition": "0.81% (inactive)"}
{"smiles": "CCOc1ccc(C(C)=O)cc1COC(=O)CNC(=O)c1cccs1", "inhibition": "3.06% (inactive)"}
{"smiles": "O=C(NCCCN1CCCCCC1)C1CC(=O)N(C2CCCC2)C1", "note": "(stereo unspecified)", "inhibition": "-0.68% (inactive)"}
{"smiles": "Cc1ccc(S(=O)(=O)N2[C@@H](c3cccc4ccccc34)C(C(=O)O)=C[C@H]2C(C)(C)C)cc1", "inhibition": "-0.17% (inactive)"}
{"smiles": "CC(=O)Oc1ccccc1C(=O)Nc1ncc([N+](=O)[O-])s1", "inhibition": "13.3% (active)"}
{"smiles": "FC(F)(F)c1ccc2nnc(-c3c(Cl)cccc3Cl)n2c1", "inhibition": "2.64% (inactive)"}
{"smiles": "O=C(NC(=O)N1CCSCC1)c1c(Cl)cccc1Cl", "inhibition": "1.83% (inactive)"}
{"smiles": "CC1CCCC(C)N1C(=O)CN1CCN(c2nc(-c3ccc(F)cc3)cs2)CC1", "note": "(stereo unspecified)", "inhibition": "1.81% (inactive)"}
{"smiles": "CCOc1ccc(NC(=O)CN(C)C(=O)Cc2sc(C)nc2-c2ccc(F)cc2)cc1OCC", "inhibition": "1.75% (inactive)"}
{"smiles": "CC(=O)N(O)CCCCCNC(=O)CCC(=O)N(O)CCCCCNC(=O)CCC(=O)N(O)CCCCCNC(=O)CCC(=O)O", "inhibition": "22% (active)"}
{"smiles": "Cc1cc(C)c2c(c1)cc(C)c1nnc(SCC(=O)Nc3cc(C)on3)n12", "inhibition": "1.96% (inactive)"}
{"smiles": "COC(=O)N/N=C/c1ccc(-c2ccc(Cl)c(Cl)c2)o1", "inhibition": "1.71% (inactive)"}
{"smiles": "CCOC(=O)c1ccccc1N1C(=O)C2Sc3[nH]c(=O)sc3C(/C=C/c3ccccc3)C2C1=O", "note": "(stereo unspecified)", "inhibition": "2.63% (inactive)"}
{"smiles": "COC(=O)C1(C)NC(c2ccc(F)cc2)C2C(=O)N(c3ccccc3)C(=O)C21", "note": "(stereo unspecified)", "inhibition": "1.16% (inactive)"}
{"smiles": "COc1cc(NS(=O)(=O)c2ccc(NC(=O)c3ccc([N+](=O)[O-])cc3)cc2)ncn1", "inhibition": "0.95% (inactive)"}
{"smiles": "CC(Sc1nnc(Cc2ccc([N+](=O)[O-])cc2)o1)C(N)=O", "note": "(stereo unspecified)", "inhibition": "2.62% (inactive)"}
{"smiles": "O=C(CNc1ccc(F)cc1F)NC(=O)NCc1ccco1", "inhibition": "-1.79% (inactive)"}
{"smiles": "CC(C)(C)NC(=O)COC(=O)c1cc(Cl)ccc1[N+](=O)[O-]", "inhibition": "57.9% (active)"}
{"smiles": "O=C(C/C(=N\\NC(=O)c1ccccc1Br)C(F)(F)F)c1cccs1", "inhibition": "0.69% (inactive)"}
{"smiles": "CC(C)(C)OC(=O)C1=C(CO)CS[C@@H]2[C@H](NC(=O)Cc3ccccc3)C(=O)N12", "inhibition": "0.4% (inactive)"}
{"smiles": "O=C(CSc1ccc(-c2ccccc2)nn1)NCC1CCCO1", "note": "(stereo unspecified)", "inhibition": "-1.35% (inactive)"}
{"smiles": "O=C(NCC1CCCO1)C(C(=O)c1ccccc1)n1cc(Cl)ccc1=O", "note": "(stereo unspecified)", "inhibition": "99.8% (active)"}
{"smiles": "NC(=O)NCCCC(=O)O", "inhibition": "4.03% (inactive)"}
{"smiles": "O=C1CCCC(O)=C1N=Nc1ccc2ncsc2c1", "inhibition": "1.13% (inactive)"}
{"smiles": "COc1ccc(CNC(=O)CN(c2ccc(OC)c(Cl)c2)S(=O)(=O)c2ccc(C)cc2)cc1", "inhibition": "0.77% (inactive)"}
{"smiles": "C=CCNC(=O)c1csc(-c2ccccc2)n1", "inhibition": "0.48% (inactive)"}
{"smiles": "Cc1ccc(S(=O)(=O)N2CCN(C(=O)Cn3c(=O)cnc4ccccc43)CC2)c(C)c1", "inhibition": "0.34% (inactive)"}
{"smiles": "COc1ccccc1CNC(=O)Cn1c(=O)oc2cc(Cl)ccc21", "inhibition": "4.32% (inactive)"}
{"smiles": "O=C(/C=C/c1ccc([N+](=O)[O-])o1)NNC(=O)c1ccc(F)cc1", "inhibition": "97.8% (active)"}
{"smiles": "CCc1noc(C)c1C(=O)NNC(=O)c1ccc(F)cc1", "inhibition": "-0.34% (inactive)"}
{"smiles": "COc1ccccc1NC(=O)C1=C(C)Nc2ncnn2C1c1ccc(C)o1", "note": "(stereo unspecified)", "inhibition": "-0.48% (inactive)"}
{"smiles": "OCCNCCOc1ccc(Cl)c(Cl)c1", "inhibition": "0.51% (inactive)"}
{"smiles": "Cc1nnc(NC2=NCCCCC2)o1", "inhibition": "0.25% (inactive)"}
{"smiles": "NC(=O)C1CCN(C(=O)c2ccc3c(=O)n(Cc4cccc(Br)c4)c(=S)[nH]c3c2)CC1", "inhibition": "1.96% (inactive)"}
{"smiles": "Cc1cc([N+](=O)[O-])nn1CC(=O)Nc1ccc(Cc2ccncc2)cc1", "inhibition": "-1.17% (inactive)"}
{"smiles": "Cc1nn(CC#N)c(=O)n1N(C)c1ncc(C(F)(F)F)cc1Cl", "inhibition": "-0.77% (inactive)"}
{"smiles": "O=C(N/N=C\\c1ccc(-c2ccc(Cl)c(Cl)c2)o1)C(=O)N1CCCC1", "inhibition": "-0.96% (inactive)"}
{"smiles": "O=C(Cc1c(F)cccc1Cl)Nc1ncc([N+](=O)[O-])s1", "inhibition": "5.83% (inactive)"}
{"smiles": "CCCc1nnc(SCC(=O)Nc2ccc(C(=O)OCC)cc2)o1", "inhibition": "2.66% (inactive)"}
{"smiles": "CC1(C)CC(=O)c2cnc3nc4ccccc4n3c2C1", "inhibition": "-0.86% (inactive)"}
{"smiles": "CCOc1ccccc1NC(=O)C12CC3CC(C1)CC(c1ccc(C)cc1)(C3)C2", "inhibition": "78.7% (active)"}
{"smiles": "Cc1onc(NC(=O)c2ccc([N+](=O)[O-])o2)c1Br", "inhibition": "9.34% (inactive)"}
{"smiles": "COc1nc(N(C)C)nc(N2CC(=O)N(CCNS(=O)(=O)c3ccc(C)cc3)C2=N)n1", "inhibition": "-0.32% (inactive)"}
{"smiles": "CCn1c(/C=C/Nc2ccccc2)[n+](CC)c2ccc(C(=O)OCC(F)(F)F)cc21", "inhibition": "-1.7% (inactive)"}
{"smiles": "COC(=O)c1cc(S(=O)(=O)Nc2ccc(C)c(F)c2)c[nH]1", "inhibition": "2.73% (inactive)"}
{"smiles": "CCCC(=O)OCC(=O)Nc1cc(Cl)ccc1[N+](=O)[O-]", "inhibition": "0.77% (inactive)"}
{"smiles": "C=CC1=C(C(=O)O)N2C(=O)[C@@H](NC(=O)/C(=N\\OCC(=O)O)c3csc(N)n3)[C@H]2SC1", "inhibition": "99.5% (active)"}
{"smiles": "COC(=O)N/N=C/c1c[n+]([O-])c2ccccc2[n+]1[O-]", "inhibition": "89.8% (active)"}
{"smiles": "Cc1ccc(O)c(NC(=O)c2cc(-c3ccco3)on2)c1", "inhibition": "2.66% (inactive)"}
{"smiles": "CCOC(=O)c1cnc(-n2nc(C)cc2C)nc1NNc1cc(C)nc(-c2ccccc2)n1", "inhibition": "1.33% (inactive)"}
{"smiles": "COc1ccc(C(=O)c2c(C)c(CCC#N)n3ccccc23)c(OC)c1", "inhibition": "4.64% (inactive)"}
{"smiles": "CCN1/C(=C\\c2ccc3ccccc3[n+]2CC)Sc2cc(C)ccc21", "inhibition": "13.3% (active)"}
{"smiles": "COc1ccccc1NC(=S)N1CCC(NC(=O)C23CC4CC(CC(C4)C2)C3)CC1", "inhibition": "4.75% (inactive)"}
{"smiles": "CN1C(=O)c2ccc(C(=O)Nc3ccc(Br)cn3)cc2C1=O", "inhibition": "-3.02% (inactive)"}
{"smiles": "COc1cccc(OC)c1CN(C)C(=O)c1cnccc1C(F)(F)F", "inhibition": "3.15% (inactive)"}
{"smiles": "Nc1nonc1-n1nnc(C(=O)N/N=C/c2ccccc2O)c1CN1CCCC1", "inhibition": "4.54% (inactive)"}
{"smiles": "COc1ccc(C(=O)c2oc3ccc(Br)cc3c2NC(C)=O)cc1", "inhibition": "100% (active)"}
{"smiles": "Cc1ccc(C(=O)/C=C/Nc2ccc(S(=O)(=O)Nc3onc(C)c3C)cc2)cc1", "inhibition": "12.7% (active)"}
{"smiles": "CCn1cc(C(=O)NCCO)c(=O)c2cc(F)c(N3CCN(C)CC3)cc21", "inhibition": "98.8% (active)"}
{"smiles": "CSCCC(NC(=O)c1cc([N+](=O)[O-])cc([N+](=O)[O-])c1)c1nc2ccccc2[nH]1", "note": "(stereo unspecified)", "inhibition": "2.67% (inactive)"}
{"smiles": "CCOC(=O)c1ccc(NC(=O)Cn2cnc3cc(C)c(C)cc32)cc1", "inhibition": "21% (active)"}
{"smiles": "COc1ccc(Br)cc1/C=N/Nc1ccc(Cl)c(C(=O)O)c1", "inhibition": "1.8% (inactive)"}
{"smiles": "Cc1nnc(SCC2=C(C(=O)O)N3C(=O)C(NC(=O)Cn4nc(C)c(Cl)c4C)C3SC2)s1", "note": "(stereo unspecified)", "inhibition": "-3.23% (inactive)"}
{"smiles": "CC(C)(C)SCCSC1=CC(=O)CC(c2ccccc2)C1", "note": "(stereo unspecified)", "inhibition": "0.25% (inactive)"}
{"smiles": "O=C1/C(=C/c2cccs2)SC(=S)N1C1CCS(=O)(=O)C1", "note": "(stereo unspecified)", "inhibition": "-0.44% (inactive)"}
{"smiles": "O=C(CC(O)(C(F)(F)F)C(F)(F)F)Nc1ccc(Cl)c(Cl)c1", "inhibition": "18.6% (active)"}
